Sampled rows, rich in hits. Any-hit rate of the full collection: about 2.3%.
Bcl-xL primary: Bcl-xL (human) inhibition | Q07817 | GST-Bcl-xL / FITC-Bim BH3 peptide fluorescence polarization | inhibition, % at 10.9 µM | actives 0.7% (n = 320,000);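 active = inhibition above the mean of all tested compounds plus 3 SD, cutoff set per campaign, cut at about 30% in these data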;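 note: 0% = DMSO wells and 100% = unlabeled Bim-BH3 peptide competitor; inhibitors lower millipolarization by displacing the labeled peptide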
Target sequence (Q07817 whole entry, looked up): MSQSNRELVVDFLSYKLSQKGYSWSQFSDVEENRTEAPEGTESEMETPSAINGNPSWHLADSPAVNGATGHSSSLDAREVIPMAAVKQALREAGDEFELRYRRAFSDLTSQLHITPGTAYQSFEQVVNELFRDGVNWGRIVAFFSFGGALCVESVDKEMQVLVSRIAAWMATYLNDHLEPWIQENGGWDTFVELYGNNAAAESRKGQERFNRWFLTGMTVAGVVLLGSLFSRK
Mcl1-Bid inh: Mcl-1/Bid interaction inhibition | Q07820 | TR-FRET Mcl-1/Bid-Dy647 peptide binding, 1536-well | inhibition, % at 21.7 µM | actives 0.97% (n = 220,000);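 active = compounds that cut the binding signal by more than half at the single screening dose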;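 note: His-tagged Mcl-1 with europium anti-His antibody binding Bid BH3 peptide; 0% = Mcl-1 plus peptide wells and 100% = peptide-only wells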
Target sequence (Q07820 whole entry, looked up): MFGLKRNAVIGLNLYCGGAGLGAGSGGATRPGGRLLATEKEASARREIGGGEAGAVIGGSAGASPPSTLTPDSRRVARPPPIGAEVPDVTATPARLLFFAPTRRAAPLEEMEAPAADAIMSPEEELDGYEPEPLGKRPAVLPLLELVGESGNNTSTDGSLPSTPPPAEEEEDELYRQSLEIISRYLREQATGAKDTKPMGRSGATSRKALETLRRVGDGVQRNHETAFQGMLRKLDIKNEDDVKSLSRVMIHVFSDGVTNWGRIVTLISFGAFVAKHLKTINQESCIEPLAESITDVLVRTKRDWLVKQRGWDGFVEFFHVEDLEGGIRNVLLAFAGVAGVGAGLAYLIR
Mcl1-Noxa inh: disrupts binding of human Mcl-1 to Noxa peptide. Q07820. TR-FRET Mcl-1/Noxa peptide binding, 2 h. inhibition, % at 21.7 µM. actives 1.5% (n = 220,000);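 active = compounds that cut the protein-peptide binding signal by more than 50% relative to plate controls in a single-dose test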;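 note: His-tagged Mcl-1 with rhodamine Noxa BH3 peptide and terbium anti-His antibody; 0% = Mcl-1 plus Noxa peptide wells and 100% = peptide-only wells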
GLD-1 RNA inh: GLD-1-TGE RNA interaction inhibition (C. elegans) | Q17339 | purified GLD-1 + fluorescein TGE RNA, fluorescence polarization | inhibition, % at 5.96 µM | actives 0.44% (n = 320,000);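 active = percent inhibition above a per-plate cutoff, the plate mean of test compounds plus 3 SD, cut at about 30% in these data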;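 note: 0% = DMSO wells with GLD-1 and probe and 100% = wells lacking GLD-1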
Mcl-1 Bim block: human Bim-Mcl-1 interaction inhibition | Q07820 | Bead-based flow cytometry, Bim peptide-Mcl-1 binding | inhibition, % at 10 µM | actives 0.1% (n = 190,000) | AID 1009; in the data active = inhibition above about 40%;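 note: 0% = no compound tracer wells and 100% = peptide blocker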
MCL1 BIM primary: MCL1-BIM-BH3 interaction inhibition (human); Q07820; GST-MCL1 / FITC-Bim-BH3 fluorescence polarization; inhibition, % at 10.9 µM; actives 0.68% (n = 320,000);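 active = inhibition above the mean inhibition of all tested compounds plus 3 SD, set per campaign, cut at about 40% in these data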;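 note: 0% = DMSO wells and 100% = unlabeled Bim-BH3 peptide control; higher means more loss of mP so more displacement of Bim peptide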
Active calls of the source: *; x = no result given.

SMILES	Bcl-xL primary	Mcl1-Bid inh	Mcl1-Noxa inh	GLD-1 RNA inh	Mcl-1 Bim block	MCL1 BIM primary
Nc1nc(-c2ccco2)c(-c2ccco2)s1	18.3	-35.0	41.9	2.3	-3.0	24.9
Cn1c(NCCc2ccccc2)cc(=O)n(C)c1=O	2.5	-24.3	-4.1	6.0	-3.0	1.3
CCn1c(SCC(=O)Nc2nc3ccc(C)cc3s2)nc2c(c1=O)SC(C)C2 (stereo not drawn)	5.1	56.2*	28.9	-2.5	-1.0	9.0
O=C1/C(=C\c2ccc(O)c(O)c2)C(c2ccccc2)=NN1c1ccccc1	x	-34.4	71.2*	x	1.0	x
O=c1[nH]c2cc3c(cc2cc1CN(Cc1ccccc1)Cc1nnnn1Cc1ccco1)OCCO3	x	0.7	27.2	x	-1.0	x
CC(/C=C1\SC(=S)N(NS(=O)(=O)c2ccc(C)cc2)C1=O)=C\c1ccccc1	6.6	66.4*	93.5*	4.1	x	2.5
O=C(CSc1nc2ccc(Cl)cc2[nH]1)N1CCN(C(=O)c2ccco2)CC1	2.2	-8.6	57.1*	-3.0	21.0	1.7
Oc1ccc(/C=N/Nc2nn3cnnc3c3ccccc23)cc1	5.1	-37.9	51.3*	4.1	x	5.7
CN1CCN(c2oc(-c3ccccc3)nc2S(=O)(=O)c2ccc(Br)cc2)CC1	4.5	x	x	4.5	x	-0.1
O=C(CSc1nc2ccccc2c(=O)n1CCCN1CCOCC1)Nc1ccc(F)c(Cl)c1	x	x	x	2.8	x	x
O=C(Nc1cccnc1)c1cc(S(=O)(=O)N2CCCCC2)c(Cl)cc1Cl	-0.5	x	x	2.4	x	-2.9
Cc1c2c(=O)n(-c3nc4ccccc4s3)nc-2cc(O)n1Cc1ccccc1	x	-98.7	73.4*	x	x	x
COc1cc(C(=O)O[C@H]2C/C(C)=C/CC[C@@]3(C)O[C@@H]3[C@H](O)[C@@H]2C(C)C)cc(OC)c1OC	4.8	x	x	0.3	x	0.8
Cc1cc(=O)n2[nH]c(-c3ccsc3-n3c(C)ccc3C)cc2n1	8.3	-87.1	96.6*	-22.6	x	28.4
N#CC(C#N)=C1C=C2C=C(N3CCCCC3)CCC2CC1 (stereo not drawn)	35.4*	-60.5	-79.9	29.3	-61.0	36.8
CN(C)c1ccc(S(=O)(=O)c2ccc(Cl)cc2)cc1	3.5	-21.1	3.9	-8.1	0.0	11.8
C=CCNC(=O)/C(C#N)=C/c1cn(-c2ccccc2)nc1-c1ccc(OC)c([N+](=O)[O-])c1	4.2	58.3*	15.2	3.8	-4.0	6.5
Cc1nn(CC(=O)NCCc2cccs2)c(=O)c2cc3ccccc3n12	-0.5	x	x	10.9	x	-0.4
CCN(CC)CCCNc1nc(SC)nc2sc3c(c12)CCN(C)C3	70.6*	x	x	-27.6	x	6.6
COc1cccc(C2NC(=O)CCC2[N+](=O)[O-])c1OC (stereo not drawn)	2.0	x	x	-4.2	x	3.2
COCCN(C(=O)COC(=O)c1cccs1)c1c(N)n(Cc2ccccc2)c(=O)[nH]c1=O	0.4	x	x	-2.0	x	-4.2
OCCNc1nc(Nc2ccccc2)nc2ccccc12	7.9	7.5	44.3	1.5	2.0	2.6
Cc1[nH]c2ccccc2c1/C=C/c1cc[n+](C)cc1	x	-35.0	-168.0	x	-3.0	x
CCc1cc2c(=O)c(-c3nc4ccccc4n3C)c(C)oc2c(CN(CC)CC)c1O	-1.8	-65.9	-5.7	6.9	-5.0	-2.8
Cc1cc(-c2ccc(C(C)C)c(S(=O)(=O)NCCN3CCC(C)CC3)c2)on1	7.6	x	x	0.9	x	17.8
SMILES	Bcl-xL primary	Mcl1-Bid inh	Mcl1-Noxa inh	GLD-1 RNA inh	Mcl-1 Bim block	MCL1 BIM primary
CCCc1cc2c(=O)c(-c3nc4ccccc4s3)c(COCC(=O)O)oc2cc1O	x	2.3	72.9*	x	1.0	x
COc1ccc(C(=O)Nc2ccc(S(=O)(=O)Nc3cc(C)nc(C)n3)cc2)c(OC)c1	-6.0	-15.0	62.9*	2.4	-4.0	-9.0
COc1ccc(N2CCN(CC(=O)Nc3sccc3C#N)CC2)cc1	8.6	-50.3	24.1	0.7	-2.0	9.6
O=C1c2ccccc2C(=O)C1c1nccc2ccccc12	8.3	35.2	57.5*	1.7	1.0	14.9
CCOc1ccc2nc(SCC(=O)N3c4ccccc4Sc4ccccc43)c(C#N)cc2c1	54.8*	-120.3	-196.0	47.7*	42.0*	1.0
CC(C)OCCCNC(=O)C(=O)NCCCOC(C)C	40.0*	7.6	11.1	19.3	-4.0	1.3
CN(C)CCCNc1cc(O)c2ncccc2c1	x	x	x	33.4*	x	x
Cc1ccc(S(=O)(=O)Nc2nc3ccccc3nc2N2CCN(c3ccccc3F)CC2)cc1	1.8	4.3	50.9*	7.6	-5.0	3.3
CC(C)[C@@H](COc1ccccc1)N1CCN(Cc2ccccc2)CCC1=O	-1.6	x	x	0.5	x	-7.3
CCOC(=O)COc1ccc(/C=C2/C(=O)NN(c3ccc(F)cc3)C2=O)cc1OC	0.5	x	x	-7.9	x	5.0
COC(=O)c1c(-c2cccnc2)csc1NC(=O)c1cc(C)on1	-9.8	-8.0	57.5*	-33.2	-3.0	-16.0
CC(Oc1cc2oc(=O)c3c(c2cc1Cl)CCC3)C(=O)NCCCn1ccnc1 (stereo not drawn)	8.7	x	x	5.8	x	3.6
O=C(CCc1ccc(O)c(O)c1)NNC(=S)Nc1ccc(Br)cc1Cl	3.0	-72.4	-23.5	4.0	0.0	4.7
O=C(NCc1ccccc1)C(c1ccc(F)cc1)N(C(=O)c1csnn1)C1CCCC1 (stereo not drawn)	6.6	x	x	-0.5	x	1.9
COc1ccccc1CNC(=O)Cn1nnnc1CN(C)C(C)C	1.1	x	x	6.6	x	-0.6
CC1=C(C#N)C(=O)N(C2CCS(=O)(=O)C2)C(=O)/C1=C\c1ccco1 (stereo not drawn)	49.3*	60.5*	109.6*	13.6	x	105.4*
C=CCOC(=O)C(=O)/C=C/c1coc2ccccc2c1=O	51.5*	-5.5	4.9	63.4*	-1.0	46.5*
O=C(/C=C/c1ccco1)NCC1OCCc2ccccc21 (stereo not drawn)	13.1	-53.5	62.0*	2.0	x	22.3
CCCCNC(=O)CS(=O)Cc1nc(-c2cccc(C)c2)oc1C (stereo not drawn)	-0.8	-11.7	22.9	2.2	1.0	-0.1
O=[N+]([O-])c1ccc(O)c2cccnc12	43.9*	-37.8	24.7	13.3	-1.0	47.8*
CC(OC(=O)Cc1c(F)cccc1Cl)C(=O)NC1CCCCC1C (stereo not drawn)	-0.1	x	x	-1.0	x	-1.1
Cc1ccc(O)c(CP(=O)(c2ccccc2)c2ccccc2)c1	6.0	-19.7	-0.6	8.5	16.0	4.7
CCCCn1c(-c2cccnc2)nc2cc3[nH]c(=O)c(C(C)C)nc3cc21	31.2*	x	x	18.2	x	26.4
O=C(CC1SC(N2CCOCC2)=NC1=O)Nc1ccc(Cl)c(C(F)(F)F)c1 (stereo not drawn)	x	x	x	3.4	x	x
CCN=C1SC(C(=O)Nc2ccc(OC)cc2)CC(=O)N1CC (stereo not drawn)	3.3	-18.9	64.3*	1.5	0.0	4.8
C=CCn1cc(/C=C/c2cc[n+](C)cc2)c2ccccc21	46.3*	x	x	56.6*	x	22.6

From PubChem
